Source: PubChem BioAssay
DRV1 agonist: activates human resolvin D1 receptor GPR32 | CHO-K1 GPR32 beta-arrestin PathHunter luminescence, 90 min; zero percent set by DMSO-only wells | AID 1346428 | activation, % at 76.9 µM | O75388 | actives 2.5% (n = 48,000);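 active means activation of at least 60% and not above a set upper limit, about 1 call in 100 departs from these limits; inconclusive means activation of 40% to 60%, or above that upper limit; inactive means activation under 40%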
Target sequence (O75388 whole entry, looked up): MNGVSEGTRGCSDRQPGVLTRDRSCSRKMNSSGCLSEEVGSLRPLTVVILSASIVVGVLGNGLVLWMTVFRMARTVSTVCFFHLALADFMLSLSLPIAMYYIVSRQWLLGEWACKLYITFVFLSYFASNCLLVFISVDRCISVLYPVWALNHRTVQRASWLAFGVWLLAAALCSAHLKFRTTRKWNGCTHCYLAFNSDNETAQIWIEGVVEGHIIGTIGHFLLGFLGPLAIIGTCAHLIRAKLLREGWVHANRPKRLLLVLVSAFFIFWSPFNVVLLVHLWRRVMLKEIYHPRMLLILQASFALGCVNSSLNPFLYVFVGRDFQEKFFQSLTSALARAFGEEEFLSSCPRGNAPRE
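Agonism was scored by beta-Gal fragment complementation (chemiluminescent read, 1 h detection at ambient temperature) reporting beta-arrestin binding to GPR32 in engineered CHO-K1 cells. Compound treatment lasted 90 min at 37 C, normalized to a DMSO basal control.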
HTT-AS act: activators of huntingtin-antisense promoter activity; actives 0.24% (n = 48,000); HEK293 HTT-AS promoter firefly luciferase reporter, 24 h; response scale: percent change from vehicle, -100% = no light; Potency, µM (top dose mostly 57.5 µM), most hits filed as activators; AID 1508624; further: nearly all actives have a fitted effect of over 55% in size
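Luminescence was read after Dual-Glo reagent and a 10 min room-temperature incubation. Values were normalized to vehicle (0% activity) and zero RLU (-100% activity). Reporter HEK293 cells had been exposed to compounds (up to 57.5 uM final) for 24 h.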
HTT promoter inh: inhibits huntingtin promoter activity. HEK293 HTT promoter firefly luciferase reporter, 24 h. actives 0.93% (n = 48,000). AID 1508623. Potency, µM (top dose mostly 57.5 µM), most hits filed as inhibitors; further: nearly all actives have a fitted effect of over 50% in size
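HEK293 luciferase promoter-reporter cells (2,500/well) plated 24 h, then compounds added at up to 57.5 uM final for 24 h at 37 °C. Firefly luminescence by Dual-Glo, normalized to vehicle (0%) and zero RLU (-100%).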
A number is an active result; n = inactive; u = inconclusive; x = no result shown; ! = a repeat was not active. A selection: hits, their analogues and other compounds. The true share with any hit is near 3.7%. Unless noted, the call rests on the fitted dose curve; in most records, active means well fitted curve in the direction sought with a large enough effect; inconclusive means small, poorly fitted or top-dose-only effect, or another doubt; inactive means no such curve, though single readings can be large; an effect the other way counts as inactive or inconclusive.

SMILES | DRV1 agonist | HTT-AS act | HTT promoter inh
CC(C)c1nn2c(=O)cc(COC(=O)c3cccs3)nc2s1 | n | 4µM | n
CCCCCOc1ccccc1/C(=C\SC)n1ccnc1 | n | n | u
O=C1NC(=O)[C@@H](c2cn3c4c(cccc24)CCC3)[C@H]1c1c[nH]c2ccccc12 | x | n | u
Cc1ccc2ncc(C(=O)NCCc3ccc(S(N)(=O)=O)cc3)c(=O)n2c1 | n | n | n
Cc1ccc(Cc2c(C)nc3c(-c4ccccc4)c(C)[nH]n3c2=O)cc1 | n | n | u
CC(C)c1nn2c(=O)cc(COC(=O)c3ccccc3Cl)nc2s1 | n | u | n
O=S(=O)(c1ccccc1)n1nc(-c2ccc(Cl)cc2)nc1NCc1ccc(F)cc1 | 72 | n | n
COc1ccc(O)cc1 | n | n | n
CS(=O)(=O)c1ncc(Cl)c(C(=O)Nc2c(C(=O)Nc3ccccc3)oc3ccccc23)n1 | n | n | n
CCO[C@H](Cc1ccc(OCCc2ccc(OS(C)(=O)=O)cc2)cc1)C(=O)O | 76 | n | n
COc1ccc(NC(=O)c2c(C)oc3ccc(O)c(CN4CCC(C)CC4)c23)cc1 | n | x | x
CCn1c(=O)cc(SCC(=O)NCc2ccc(C)cc2)c2ccccc21 | 69 | n | n
CCOC(=O)CSc1nc2ccc(NC(=O)c3ccc(F)cc3)cc2s1 | n | n | n
CCOc1ccc(CCNC(=O)c2cc3cc4ccc(OC)cc4nc3s2)cc1OCC | 65 | n | n
CCCNCC(O)COc1ccccc1C(=O)CCc1ccccc1 (stereo unspecified) | 87! | n | n
Cc1ccc(C(=O)c2oc3ccccc3c2NC(=O)c2nc(S(C)(=O)=O)ncc2Cl)cc1F | 75 | n | n
Cc1ccc(Cl)cc1-n1ncc2c(NCCC3=CCCCC3)ncnc21 | n | n | n
Cc1cc(NC(=O)C2CCCN(S(=O)(=O)c3ccc(Br)s3)C2)ccc1Br (stereo unspecified) | n | n | n
Cc1noc(/C=C/c2ccccc2F)c1S(=O)(=O)N1CCC(C(=O)NCc2ccco2)CC1 | n | n | u
COCCCNC(=O)CCc1c(C)nc2cc(-c3ccc(Cl)cc3)nn2c1C | n | n | u
CCOC(=O)c1ccc(NC(=O)Nc2ccc3snnc3c2)cc1 | n | n | n
OCCN(CCO)c1ncnc2c1cnn2-c1ccc(F)cc1 | n | 7.9µM | n
Cc1ccc(-n2ncc3c(NCc4ccccc4)ncnc32)cc1Cl | 62 | n | n
Cc1ccc(C(=O)CC2(O)C(=O)N(CCc3ccccc3)c3ccc(Cl)cc32)cc1 (stereo unspecified) | n | n | u
O=S(=O)(NCCc1csc(-c2cccc(F)c2)n1)c1cc(F)ccc1F | n | n | n
SMILES | DRV1 agonist | HTT-AS act | HTT promoter inh
CCOc1ccccc1CNC(=O)c1sc2ncccc2c1-n1cccc1 | n | n | u
Cc1ccccc1NS(=O)(=O)c1ccc2c(c1)NC(=O)CCS2 | n | n | n
OC[C@H]1O[C@@H](O[C@H]2[C@@H](O)[C@@](O)(CO)O[C@@H]2CO)[C@H](O)[C@@H](O)[C@@H]1O | x | n | n
CS(=O)(=O)Nc1ccc(-c2nc3ccccc3s2)cc1 | 100.3 | u | n
CCCCOc1ccc(C2c3c(oc4ccc(C)cc4c3=O)C(=O)N2CCCN(C)C)cc1OCC (stereo unspecified) | n | n | n
Cc1cccc(-c2nnn3c2nc(NCCc2ccc(S(N)(=O)=O)cc2)c2ccccc23)c1 | n | n | u
CC(C)c1ccc(NS(=O)(=O)c2ccc3nc(-c4ccccc4)[nH]c3c2)cc1 | 110 | n | u
COc1ccc(Cl)cc1NC(=O)Cn1nc(C(F)(F)F)c2c1CCCC2 | n | n | u
COc1cccc(NS(=O)(=O)c2ccc3c(c2)n(C)c(=O)n3C)c1 | 85.9 | n | n
